Among the test systems are SK-MEL-2 melanoma; EKVX NSCLC; SN12C renal; UO-31 renal; TK-10 renal; CAKI-1 renal; A498 renal; CCRF-CEM leukemia; MOLT-4 leukemia; OVCAR-8 ovarian; OVCAR-5 ovarian; OVCAR-4 ovarian; SK-OV-3 ovarian; IGROV1 ovarian; OVCAR-3 ovarian; HS 578T breast; NCI/ADR-RES ovarian; ACHN renal; SR leukemia; RPMI-8226 leukemia.
Common to all, as to assay: NCI-60 one-dose screen, 48 h (100 = growth as untreated, 0 = no growth, -100 = all killed)
What all share (conditions): 10 µM unless noted

This is part of a sample that, as a whole, favours compounds with a hit. Of some 83,000 tested, about 20% had one in any assay.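 For each line, cells grew in 96-well plates with the test compound present at a single concentration for 48 hours.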 A number with no mark means an inactive call. Active and inactive are the calls of the source. How the source made its calls: active means growth percent below 10; inactive means the rest.

Regarding `N=c1c2ccccc2nc2n1CCCCC2`, the growth in the test on SK-MEL-2 melanoma is 114%; with EKVX NSCLC, 103%; in the test with SN12C renal it was 104%; with UO-31 renal it was 89.7%; in the test with TK-10 renal, 123%; in the test on CAKI-1 renal it was 95.1%. Also, the growth in the test on A498 renal was 121%; with CCRF-CEM leukemia it was 92.9%; with MOLT-4 leukemia it was 117%; in the test on OVCAR-8 ovarian it was 114%; with OVCAR-5 ovarian, 96.1%; in the test with OVCAR-4 ovarian, 107%. Further, the growth with SK-OV-3 ovarian is 112%; with IGROV1 ovarian, 106%; with OVCAR-3 ovarian, 116%; with HS 578T breast, 95.4%; in the test on NCI/ADR-RES ovarian, 105%.

Take `CC/C=C\C[C@H](O)C/C=C1/C(=O)C=C[C@@H]1C/C=C\CCCC(=O)OC(C)C`: the growth in the test on SK-MEL-2 melanoma is -21.3% (active); in the test with EKVX NSCLC, 15.9%; in the test on SN12C renal it was -16.3% (active); in the test on UO-31 renal, -72.6% (active); with TK-10 renal it was -3.87% (active); in the test on ACHN renal, -79.1% (active). For the same compound, the growth in the test with CAKI-1 renal is 9.27% (active); with CCRF-CEM leukemia, -28.8% (active); in the test with MOLT-4 leukemia, -24.5% (active); in the test on SR leukemia, -27% (active); in the test with OVCAR-8 ovarian, 5.63% (active); in the test on OVCAR-5 ovarian it was 9.35% (active). Moreover, the growth with OVCAR-4 ovarian was 23.3%; in the test on SK-OV-3 ovarian, 16.4%; in the test with IGROV1 ovarian it was -2.92% (active); in the test with OVCAR-3 ovarian, -39.6% (active); in the test with HS 578T breast, 53.9%; with NCI/ADR-RES ovarian, 6.4% (active).

Regarding `C=C1C(=O)O[C@H]2[C@H]1CC/C(Cn1cc(Cn3ccc4cc(Cl)ccc43)nn1)=C\CC[C@@]1(C)O[C@@H]21`, the growth in the test with SK-MEL-2 melanoma was 18.1%; in the test on EKVX NSCLC, 42.4%; in the test on SN12C renal, 19.4%; in the test with UO-31 renal it was -100% (active); in the test on TK-10 renal it was -24.7% (active); in the test with CAKI-1 renal, 3.92% (active). Also, the growth is 45% in the test on A498 renal; -27.1% (active) in the test with CCRF-CEM leukemia; -22.1% (active) in the test on MOLT-4 leukemia; -27% (active) in the test on SR leukemia; -42.3% (active) in the test on RPMI-8226 leukemia; -38.8% (active) with OVCAR-8 ovarian. Also, the growth in the test with OVCAR-5 ovarian was 69.5%; in the test on OVCAR-4 ovarian, 14.3%; with SK-OV-3 ovarian it was 85.9%; with IGROV1 ovarian, 2.27% (active); in the test with HS 578T breast, 52.1%; in the test with NCI/ADR-RES ovarian, 50.6%.

Regarding `CCN1CCN(Cc2ccc(NC(=O)Nc3nc4ccc(Oc5ccnc(C(=O)NC)c5)cc4s3)cc2C(F)(F)F)CC1`, the growth with SK-MEL-2 melanoma was -22.8% (active); in the test with EKVX NSCLC, 14.2%; in the test with SN12C renal, -75.4% (active); with UO-31 renal, -80.5% (active); in the test on TK-10 renal, -35.9% (active); with CAKI-1 renal, -44.2% (active). In addition, the growth with A498 renal is -33.4% (active); with CCRF-CEM leukemia, 0.0502% (active); in the test with RPMI-8226 leukemia, -22.9% (active); in the test with OVCAR-8 ovarian, -18.6% (active); with OVCAR-5 ovarian it was -40.6% (active); in the test on OVCAR-4 ovarian, -64.1% (active). Besides, the growth in the test on SK-OV-3 ovarian was -2.46% (active); in the test with IGROV1 ovarian it was -12.2% (active); in the test with OVCAR-3 ovarian, -74.1% (active); in the test on HS 578T breast, -38.6% (active).

As for `COC(=O)[C@H](C(C)C)n1c(=O)c2cc(OC)c(OC)cc2c2cnc3[nH]ccc3c21`, the growth in the test on SK-MEL-2 melanoma was 89.7%; in the test on EKVX NSCLC, 47.5%; in the test on SN12C renal, 43.5%; with UO-31 renal, 22%; in the test on TK-10 renal it was 51.1%; in the test on ACHN renal, 34%. In addition, the growth in the test with CAKI-1 renal was 30.5%; with CCRF-CEM leukemia, 39%; in the test on MOLT-4 leukemia, 1.15% (active); with RPMI-8226 leukemia, 55%; in the test on OVCAR-8 ovarian, 65.1%; in the test on OVCAR-5 ovarian, 39.9%. The growth in the test with OVCAR-4 ovarian is 85%; with SK-OV-3 ovarian it was 26.5%; with IGROV1 ovarian it was 3.08% (active); in the test with OVCAR-3 ovarian it was 48.8%; in the test on HS 578T breast it was 12.6%; in the test on NCI/ADR-RES ovarian, 56.4%.

Regarding `O=C1C=CC(=O)N1c1ccc(Cc2ccc(N3C(=O)C=CC3=O)cc2)cc1`, the growth with SK-MEL-2 melanoma was 112%; with EKVX NSCLC it was 109%; with SN12C renal, 96.1%; in the test on UO-31 renal, 81.9%; in the test with TK-10 renal it was 92.4%; in the test with CAKI-1 renal, 65.7%. In addition, the growth in the test with A498 renal is 91.2%; in the test with CCRF-CEM leukemia, 89.5%; in the test with MOLT-4 leukemia, 21.8%; in the test with SR leukemia, 92.6%; in the test on RPMI-8226 leukemia it was 81.6%; in the test on OVCAR-5 ovarian, 86.4%. Moreover, the growth with OVCAR-4 ovarian was 201%; in the test with SK-OV-3 ovarian it was 101%; in the test on IGROV1 ovarian it was 89.7%; in the test with OVCAR-3 ovarian it was 125%; with HS 578T breast, 94.7%; in the test on NCI/ADR-RES ovarian, 99.4%.

For the compound `COc1ccc(S(=O)(=O)NCCNc2nccc(-c3c(-c4cccc(N)c4)nc4sccn34)n2)cc1`, the growth was 108% in the test on SK-MEL-2 melanoma; 95.4% in the test with EKVX NSCLC; 95.7% in the test on SN12C renal; 83.2% with UO-31 renal; 115% in the test on TK-10 renal; 93.8% with CAKI-1 renal. The growth was 91.6% in the test with A498 renal; 101% in the test on CCRF-CEM leukemia; 99% in the test with MOLT-4 leukemia; 107% with SR leukemia; 96% in the test with RPMI-8226 leukemia; 98.2% with OVCAR-8 ovarian. The growth in the test on OVCAR-5 ovarian was 121%; in the test on OVCAR-4 ovarian it was 82.4%; in the test with SK-OV-3 ovarian, 108%; in the test with IGROV1 ovarian it was 98%; with OVCAR-3 ovarian, 100%; in the test with HS 578T breast, 97.9%. For the same compound, the growth in the test on NCI/ADR-RES ovarian is 101%.

With `O=S(=O)(NCCCNc1cc(-c2cn(-c3ccccc3)nc2-c2ccccc2)ccn1)c1ccc(C(F)(F)F)cc1`, the growth is 79% in the test with SK-MEL-2 melanoma; 46.4% in the test with EKVX NSCLC; 63% in the test with SN12C renal; 40.4% in the test on UO-31 renal; 72.3% in the test on TK-10 renal; 52.4% in the test with CAKI-1 renal. In addition, the growth with A498 renal was 70.6%; in the test with CCRF-CEM leukemia, 50.2%; in the test on MOLT-4 leukemia, 29.4%; with SR leukemia it was 39.3%; with RPMI-8226 leukemia, 44.1%; in the test with OVCAR-8 ovarian it was 54.6%. For the same compound, the growth was 58.7% with OVCAR-4 ovarian; 68.9% in the test with SK-OV-3 ovarian; 59.2% in the test with IGROV1 ovarian; 72% with OVCAR-3 ovarian; 61% in the test with HS 578T breast; 46.2% in the test on NCI/ADR-RES ovarian.

Consider `CC/C=C\C[C@H](F)C/C=C1/C(=O)C=C[C@@H]1C/C=C\CCCC(=O)O`, for which the growth in the test with SK-MEL-2 melanoma was 65.2%; with EKVX NSCLC it was 75.1%; in the test with SN12C renal, 44.3%; in the test with UO-31 renal it was 57.5%; with TK-10 renal, 128%; in the test on CAKI-1 renal it was 42.5%. Besides, the growth with A498 renal is 106%; with CCRF-CEM leukemia, -7.62% (active); in the test on MOLT-4 leukemia, -4.45% (active); with SR leukemia, -13.2% (active); in the test on OVCAR-8 ovarian, 11.2%; with OVCAR-5 ovarian, 86.1%. Besides, the growth is 83.6% in the test with OVCAR-4 ovarian; 86.4% in the test on SK-OV-3 ovarian; 65.4% with IGROV1 ovarian; 84% in the test with HS 578T breast; 9.24% (active) in the test with NCI/ADR-RES ovarian.

These data come from PubChem BioAssay (NCI).
